Values joined by “and” are separate entries in the source; they are usually repeats but may differ in a detail not shown here. Equal entries are not always repeated. Screen size: about 5,500 compounds; about 2,000 (36%) were called active. Inconclusive results (about 18%) are left out. No stated cut-off is given here; in the data, active means normalized growth mostly below about 0.91 (no sharp cut-off); inconclusive means no clear call, values can overlap the other calls; inactive means mostly above about 0.92. The list shows a part of the results.
Experiment: chemical genetic growth profiling, strain panel (AID 1159580);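 further: tested at 20 µM; growth read once vehicle control cultures reached saturation at 30 °C; 1 = growth at the plate median or of vehicle wells; lower values mean less growth of the strain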
Conditions: S. cerevisiae deletion strains, growth OD

Measured: normalized growth

CN1C(C(=O)Nc2ccccn2)=C(O)c2ccccc2S1(=O)=O
inactive: locus YAL013W, strain DEP1, hits give low values 0.977 and 0.995 | locus YAL021C, strain ccr4, hits give low values 0.977 | locus YAL026C, strain drs2, hits give low values 0.964 | locus YAL030W, strain snc1, hits give low values 0.944 | locus YAL040C, strain CLN3, hits give low values 1 | locus YBL061C, strain skt5, hits give low values 0.966 | locus YBR009C, strain hhf1, hits give low values 0.932 | locus YBR021W, strain FUR4, hits give low values 0.994 | locus YBR023C, strain chs3, hits give low values 0.982 | locus YBR171W, strain sec66, hits give low values 0.922 | locus YBR229C, strain ROT2, hits give low values 0.965 | locus YBR231C, strain swc5, hits give low values 0.953 | locus YBR279W, strain paf1, hits give low values 0.979 | locus YCL011C, strain gbp2, hits give low values 0.956 | locus YCL016C, strain dcc1, hits give low values 0.969 | locus YCL029C, strain bik1, hits give low values 0.955 | locus YCL061C, strain MRC1 (second series), hits give low values 0.997 | locus YCL069W, strain vba3, hits give low values 0.961 | locus YCR088W, strain abp1, hits give low values 0.968 | locus YDL005C, strain med2, hits give low values 0.964 | locus YDL035C, strain GPR1, hits give low values 1.01 | locus YDL040C, strain nat1, hits give low values 0.966 | locus YDL074C, strain BRE1, hits give low values 0.992 | locus YDL101C, strain DUN1, hits give low values 0.997 | locus YDL134C, strain PPH21, hits give low values 0.98 | locus YDL185W, strain tfp1, hits give low values 0.922 | locus YDL192W, strain arf1, hits give low values 0.966 | locus YDR001C, strain nth1, hits give low values 0.956 | locus YDR069C, strain doa4, hits give low values 0.984 | locus YDR101C, strain arx1, hits give low values 0.966 | locus YDR137W, strain rgp1, hits give low values 0.918 | locus YDR150W, strain NUM1, hits give low values 0.971 | locus YDR159W, strain sac3, hits give low values 0.966 | locus YDR162C, strain NBP2, hits give low values 0.991 | locus YDR195W, strain ref2 0.962 | locus YDR297W, strain sur2, hits give low values 0.945 | locus YDR318W, strain mcm21, hits give low values 0.944 | locus YDR334W, strain swr1, hits give low values 0.974 | locus YDR335W, strain msn5, hits give low values 0.97 | locus YDR363W, strain ESC2, hits give low values 1.02 | locus YDR388W, hits give low values 0.953 | locus YDR502C, strain sam2, hits give low values 0.957 | locus YEL003W, strain gim4, hits give low values 0.946 | locus YEL037C, strain rad23, hits give low values 0.976 | locus YEL061C, strain CIN8 (second series), hits give low values 0.978 | locus YEL061C, strain CIN8, hits give low values 0.977 | locus YER002W, strain NOP16, hits give low values 0.979 | locus YER015W, strain faa2, hits give low values 0.961 | locus YER016W, strain bim1, hits give low values 0.976 | locus YER110C, hits give low values 0.97 | locus YER111C, strain swi4, hits give low values 0.958 | locus YER155C, strain BEM2 (second series), hits give low values 0.882 | locus YER155C, strain BEM2, hits give low values 0.962 | locus YER167W, strain BCK2, hits give low values 0.968 | locus YFR010W, strain ubp6, hits give low values 0.971 | locus YGL078C, strain dbp3, hits give low values 0.959 | locus YGL086W, strain mad1, hits give low values 0.95 | locus YGL167C, strain pmr1, hits give low values 0.937 | locus YGL173C, strain kem1, hits give low values 0.957 | locus YGL227W, strain vid30, hits give low values 0.964 | locus YGL240W, strain doc1, hits give low values 0.949 | locus YGL248W, strain PDE1, hits give low values 0.984 | locus YGL253W, strain hxk2, hits give low values 0.961 | locus YGR078C, strain PAC10, hits give low values 0.975 | locus YGR135W, strain pre9, hits give low values 0.958 | locus YGR229C, strain SMI1, hits give low values 0.98 and 1.02 | locus YGR252W, strain gcn5, hits give low values 0.99 | locus YHR013C, strain ard1, hits give low values 0.91 | locus YHR027C, strain rpn1, hits give low values 0.982 | locus YHR030C, strain SLT2, hits give low values 0.972 and 0.968 | locus YHR079C, strain IRE1 (second series), hits give low values 0.96 | locus YHR079C, strain IRE1, hits give low values 0.947 | locus YHR094C, strain hxt1, hits give low values 0.956 | locus YHR129C, strain ARP1, hits give low values 0.97 | locus YHR142W, strain chs7, hits give low values 0.951 | locus YHR200W, strain rpn10, hits give low values 0.972 | locus YIL066C, strain RNR3, hits give low values 0.99 | locus YIL073C, strain SPO22, hits give low values 0.985 | locus YIL125W, strain kgd1, hits give low values 0.946 | locus YIR030C, strain dcg1, hits give low values 0.959 | locus YJL092W, strain hpr5, hits give low values 0.962 | locus YJL095W, strain BCK1 (second series), hits give low values 0.951 | locus YJL095W, strain BCK1, hits give low values 0.971 and 0.957 | locus YJL115W, strain asf1, hits give low values 0.985 | locus YJL134W, strain LCB3, hits give low values 0.967 | locus YJL154C, strain vps35, hits give low values 0.962 | locus YJL164C, strain tpk1, hits give low values 0.951 | locus YJL168C, strain set2, hits give low values 0.938 | locus YJL187C, strain SWE1 (second series), hits give low values 0.999 | locus YJR043C, strain POL32, hits give low values 0.995 | locus YJR066W, strain TOR1, hits give low values 0.918 | locus YJR075W, strain HOC1, hits give low values 0.991 and 1
active: locus YDR392W, strain spt3, hits give low values 0.539 | locus YJL129C, strain trk1, hits give low values 0.679 | locus YJL166W, strain qcr8, hits give low values 0.898

— PubChem BioAssay AID1159580 (chemical genetic matrix, 2015)
